Data as given in PubChem BioAssay AID504336 (NMMLSC, 2011).

Test: TOR branch reporter RPL19A-GFP response – cell-based, S. cerevisiae, third cherry pick, flow cytometry, confirmation (AID 504336);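 also: median GFP fluorescence of all gated yeast cells by flow cytometry; ratio of well median fluorescence to plate mean of DMSO wells with DMSO = 100%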
Conditions: S. cerevisiae RPL19A-GFP strain, 3 h, at 10 µM, hits give low values;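 active = compounds whose GFP signal falls below 65% of the DMSO control level; inconclusive = fewer than 70 yeast cells counted in the well; inactive = the rest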

GFP response relative to DMSO, inactive:
COc1ccc(NC(=O)O/N=C2/CCCc3ccc(OC)cc32)cc1 104%
Oc1ccc(Cl)c2cccnc12 98%
CCCOCc1ccc(O)c2ncccc12 101%
O=C(Nc1ccccc1Cl)ON=C1c2ccccc2-c2ccccc21 102%
CCCCC(=O)NCCc1cc2c(OC)ccc(OC)c2[nH]c1=O 97.5%
COc1ccc(NC(=O)ON=C2c3ccccc3-c3ccccc32)cc1 107%
Cc1cc(C)c(NC(=O)CC(=O)c2ccccc2)c(Cl)c1 97.8%
CC(C)Nc1ncnc2ccc(Br)cc12 97.8%
COC(=O)COc1c(Cl)cc(Cl)c2ccc(C)nc12 105%
COc1ccccc1Nc1nc(NCC(C)C)nc(N)c1[N+](=O)[O-] 102%
Cc1nc2c(O)cccc2cc1CO 102%
CNc1nc(N)c([N+](=O)[O-])c(Nc2ccccc2OC)n1 103%
NC(=O)c1ccnc2c(O)cccc12 98.8%
COc1ccc(N/C(C)=C/C(=O)c2ccccc2)cc1 102%
C/C(=C\C(=O)c1ccccc1)Nc1ccc(O)cc1 100%
Cc1ccc2c(Cl)cc(Cl)c(O)c2n1 82.6%
O=C(N/N=C/c1ccccc1)c1cccc2ccccc12 98.3%
Cc1cccc(Nc2cc(=O)[nH]c(=O)[nH]2)c1 100%
Cc1cccc(Nc2cc(=O)[nH]c(=O)[nH]2)c1C 98.5%
O=C(Nc1cccc2ccccc12)ON=C1CCCCC1 101%
C=CCNc1nc(N)c([N+](=O)[O-])c(Nc2cccc(Cl)c2)n1 104%
COc1cccc2c(Cl)c(CCCl)c(C)nc12 99.3%
COC(=O)c1cc(=O)c2cccc(OC)c2[nH]1 101%
O=C(O)c1ccccc1-c1ccccc1C(=O)Nc1ccc(-c2nc3cc(Cl)ccc3o2)cc1 98.5%
Nc1cc(C(=O)O)c(N)c2c1C(=O)c1ccccc1C2=O 98.5%
Cc1cc(C)c2ccc(N)nc2c1O 101%
OCc1ccnc2c(O)cccc12 99.1%
CCCC(=O)Nn1cnc2c(c1=O)C1(CCCCC1)Cc1ccccc1-2 103%
COc1cccc(N/C=C/C(=O)c2ccc(Cl)cc2)c1 101%
Cc1ccc(C)c(Nc2ncnc(N)c2[N+](=O)[O-])c1 99.3%
COCCCNc1nc(N)c([N+](=O)[O-])c(Nc2ccccc2OC)n1 99.1%
COc1ccccc1Nc1nc(NCCC(C)C)nc(N)c1[N+](=O)[O-] 97.8%
Nn1cnc2c(c1=O)C1(CCCCC1)Cc1ccccc1-2 101%
C/C(=C\C(=O)c1ccccc1)Nc1cccc(O)c1 98%
COCCNc1nc(N)c([N+](=O)[O-])c(Nc2ccc(F)cc2)n1 100%
CCN(CC)C(=O)Oc1ccnc2cc(Cl)ccc12 103%
Oc1ccc(F)c2cccnc12 101%
Cn1c(NCCO)nc2c(c1=O)C1(CCCCC1)Cc1ccccc1-2 103%
Nc1cccc2c1C(=O)c1ccc(Cl)cc1C2=O 102%
